PubChem BioAssay AID1159580 (chemical genetic matrix, 2015)
Out of some 5,500 compounds screened, about 2,000 (36%) were called active. Another 18% or so got no clear call; they are omitted. Rule as the data show it: active = normalized growth mostly below about 0.91 (no sharp cut-off); inconclusive = no clear call, values can overlap the other calls; inactive = mostly above about 0.92. Some of the results follow.

Test: chemical genetic growth profiling, strain panel (AID 1159580);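 also: tested at 20 µM; growth read once vehicle control cultures reached saturation at 30 °C; 1 = growth at the plate median or of vehicle wells; lower values mean less growth of the strain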
Details: S. cerevisiae deletion strains, growth OD

Measured: normalized growth

OCCc1ccccc1
inactive: locus YAL021C, strain ccr4, hits give low values 0.971 | locus YAL026C, strain drs2, hits give low values 0.98 | locus YAL030W, strain snc1, hits give low values 0.968 | locus YBL061C, strain skt5, hits give low values 0.985 | locus YBR009C, strain hhf1, hits give low values 0.976 | locus YBR023C, strain chs3, hits give low values 0.992 | locus YBR171W, strain sec66, hits give low values 0.968 | locus YBR231C, strain swc5, hits give low values 0.989 | locus YBR279W, strain paf1, hits give low values 0.989 | locus YCL011C, strain gbp2, hits give low values 0.989 | locus YCL016C, strain dcc1, hits give low values 0.994 | locus YCL061C, strain MRC1, hits give low values 0.994 | locus YCL069W, strain vba3, hits give low values 0.99 | locus YCR088W, strain abp1, hits give low values 0.983 | locus YDL005C, strain med2, hits give low values 0.989 | locus YDL040C, strain nat1, hits give low values 0.999 | locus YDR001C, strain nth1, hits give low values 0.974 | locus YDR069C, strain doa4, hits give low values 0.981 | locus YDR137W, strain rgp1, hits give low values 0.948 | locus YDR159W, strain sac3, hits give low values 0.98 | locus YDR195W, strain ref2 0.947 | locus YDR297W, strain sur2, hits give low values 0.984 | locus YDR334W, strain swr1, hits give low values 0.94 | locus YDR335W, strain msn5, hits give low values 0.982 | locus YDR392W, strain spt3, hits give low values 0.999 | locus YEL003W, strain gim4, hits give low values 0.981 | locus YEL037C, strain rad23, hits give low values 0.986 | locus YEL061C, strain CIN8 (second series), hits give low values 0.977 | locus YER015W, strain faa2, hits give low values 0.987 | locus YER016W, strain bim1, hits give low values 0.99 | locus YER111C, strain swi4, hits give low values 0.982 | locus YER155C, strain BEM2 (second series), hits give low values 0.975 | locus YFR010W, strain ubp6, hits give low values 0.973 | locus YGL167C, strain pmr1, hits give low values 0.99 | locus YGL173C, strain kem1, hits give low values 0.957 | locus YGL227W, strain vid30, hits give low values 0.971 | locus YGL240W, strain doc1, hits give low values 0.977 | locus YGL253W, strain hxk2, hits give low values 0.986 | locus YHR013C, strain ard1, hits give low values 0.99 | locus YHR027C, strain rpn1, hits give low values 0.961 | locus YHR030C, strain SLT2, hits give low values 0.97 | locus YHR079C, strain IRE1, hits give low values 0.951 | locus YHR142W, strain chs7, hits give low values 0.972 | locus YJL092W, strain hpr5, hits give low values 0.988 | locus YJL095W, strain BCK1 (second series), hits give low values 0.986 | locus YJL095W, strain BCK1, hits give low values 1.02 | locus YJL115W, strain asf1, hits give low values 0.976 | locus YJL129C, strain trk1, hits give low values 1.03 | locus YJL154C, strain vps35, hits give low values 0.969 | locus YJL164C, strain tpk1, hits give low values 1 | locus YJL166W, strain qcr8, hits give low values 0.989 | locus YJL187C, strain SWE1, hits give low values 0.987 | locus YJR066W, strain TOR1, hits give low values 0.952 | locus YKL160W, strain elf1, hits give low values 0.996 | locus YKR026C, strain gcn3, hits give low values 0.983 | locus YKR091W, strain srl3, hits give low values 0.994 | locus YLL001W, strain dnm1, hits give low values 0.999 | locus YLL026W, hits give low values 0.97 | locus YLL041C, strain sdh2, hits give low values 0.984 | locus YLR027C, strain aat2, hits give low values 0.965 | locus YLR113W, strain HOG1, hits give low values 1.01 | locus YLR221C, strain rsa3, hits give low values 0.982 | locus YLR258W, strain gsy2, hits give low values 0.992 | locus YLR262C, strain YPT6 (second series), hits give low values 0.961 | locus YLR320W, strain mms22, hits give low values 0.987 | locus YLR342W, strain FKS1, hits give low values 0.988 | locus YLR357W, strain rsc2, hits give low values 1 | locus YLR370C, strain arc18, hits give low values 0.988 | locus YLR384C, strain iki3, hits give low values 0.979 | locus YML120C, strain ndi1, hits give low values 0.995 | locus YMR058W, strain fet3, hits give low values 0.98 | locus YMR125W, strain sto1, hits give low values 0.982 | locus YMR129W, hits give low values 0.99 | locus YMR205C, strain PFK2, hits give low values 0.963 | locus YMR231W, strain pep5, hits give low values 0.99 | locus YNL071W, strain lat1, hits give low values 0.986 | locus YNL183C, strain NPR1, hits give low values 0.958 | locus YNL209W, strain ssb2, hits give low values 0.988 | locus YNL248C, strain rpa49, hits give low values 0.994 | locus YNL322C, strain KRE1 (second series), hits give low values 0.988 | locus YNR049C, strain mso1, hits give low values 0.975 | locus YOR001W, strain rrp6, hits give low values 0.993 | locus YOR070C, strain gyp1, hits give low values 0.986 | locus YOR080W, strain dia2, hits give low values 0.996 | locus YOR083W, strain WHI5, hits give low values 0.995 | locus YOR106W, strain vam3, hits give low values 0.976 | locus YOR231W, strain MKK1, hits give low values 0.973 | locus YOR265W, strain rbl2, hits give low values 1 | locus YOR270C, strain vph1, hits give low values 0.949 | locus YOR290C, strain snf2, hits give low values 0.986 | locus YPL051W, strain arl3, hits give low values 0.995 | locus YPL078C, strain atp4, hits give low values 0.976 | locus YPL106C, strain sse1, hits give low values 0.916 | locus YPL240C, strain hsp82, hits give low values 0.997 | locus YPL256C, strain CLN2, hits give low values 0.981
